Measured values taken from PubChem BioAssay AID1508622 (National Center for Advancing Translational Sciences (NCATS), 2021).
Calls of active or inactive are those of the source. Calls follow the shape of the dose curve; as a rule, active = well fitted activation curve with a large enough effect; inconclusive = small, poorly fitted or top-dose-only effect; inactive = no such curve, though single readings can be large or run the other way.

assay: Confirmatory qHTS for Identification of Small Molecule Activators of Huntingtin-Antisense Promoter Activity; settings: HEK293 HTT-AS promoter firefly luciferase reporter, 24 h; series mostly up to 57.5 µM
Outline: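 Plated reporter HEK293 cells (24 h) received library compounds at up to 57.5 uM final or 50 uM PTC124, incubated 24 h at 37C; firefly luciferase luminescence was then recorded with Dual-Glo reagent.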
Potency is read from the fitted curve at half-maximal effect.

Potency, inactive:
CCc1cccc(C)c1NC(=O)COCc1cc(-c2ccc3c(c2)OCO3)on1
CCc1ccc(NC(=O)C2CCCN2S(=O)(=O)c2ccc3c(c2)CCCC(=O)N3)cc1 (stereo not given)
CCCCN(C)S(=O)(=O)c1cc(-c2cc(C)no2)ccc1C
CCOC(=O)Cc1ccc(NC(=O)N(Cc2ccc(CC)cc2)Cc2cn[nH]c2-c2ccc(OC)cc2)cc1
Cc1cccc(N2CCN(C(=O)C3CCN(S(=O)(=O)c4c(C)noc4C)CC3)CC2)c1C
Cc1oc(-c2ccc(C(=O)NCc3ccccc3Cl)cc2)nc1CN1CCc2ccccc21
CC(=O)c1cccc(NS(=O)(=O)c2ccc3[nH]c4c(c3c2)CCCCC4)c1
COc1ccc(-c2nc3sc(CCNS(=O)(=O)c4ccccc4)c(C)n3n2)cc1
COc1ccc(-c2nc(CNS(=O)(=O)c3ccc(F)cc3)cs2)cc1
CCn1c(SCc2ccc(F)cc2Cl)nc(=O)c2c(C(=O)OC)cc(C3CC3)nc21
Cc1cc(NC(=O)Cn2c(=O)oc3cc(S(=O)(=O)N4CCCC4)ccc32)ccc1Br
Cc1ccc(C)c(NC(=O)Cn2c(=O)oc3cc(S(=O)(=O)NCc4ccccc4)ccc32)c1
O=C(Nc1ccc(Br)cc1)c1cc(S(=O)(=O)NC2CCCC2)ccc1F

Potency, active:
CSc1ccc(/C=C/c2nc3ccccc3n2S(=O)(=O)c2ccc(F)c(C)c2)cc1 135 nM
Cc1cccc(S(=O)(=O)Nc2cccc(-c3ccc(N4CCCCC4)nn3)c2)c1 2390 nM
